The record followed here is PubChem BioAssay (Tox21).

Molecules are shown by their SMILES. Results filed as inconclusive are left out. Calls of active or inactive are those of the source. Unless noted, calls follow the shape of the dose curve; as a rule, active = well fitted curve in the direction sought with a large enough effect in the repeat runs; inconclusive = weak or mixed curves; inactive = no such curve, though single readings can be large; an effect the other way counts as inactive or inconclusive.

A short description of assay [1]: qHTS assay to identify small molecule agonists of the vitamin D receptor (VDR) signaling pathway - cell viability counter screen (AID 743224). Also: nearly all actives have a fitted effect of over 50% in size. Also: potency is read from the fitted curve at half-maximal effect. The gist of the method:
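Here cell health was gauged by luminescent ATP detection (CellTiter-Glo, 30 min RT) in VDR-bla cells that had been incubated with test compounds for 16 h at 37C and 5% CO2.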
On the technique in general: In qHTS, concentration-response curves come from the screen itself.

Assay [2] can be described thus: qHTS assay to identify small molecule antagonists of the vitamin D receptor (VDR) signaling pathway - cell viability counter screen (AID 743225). Also: nearly all actives have a fitted effect of over 50% in size. Also: potency is read from the fitted curve at half-maximal effect. The method in brief:
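Cells (VDR-UAS-bla HEK 293T) are plated, rested 4 h at 37C, dosed with compound and 3 nM final 1-alpha,25-dihydroxy vitamin D3, and incubated 16 h. Viability is taken from CellTiter-Glo luminescence in the reporter wells.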

Assay [3] is described as follows: qHTS assay to identify small molecule agonists of the NFkB signaling pathway - cell viability counter screen (AID 1159515; calls by dose curve; also: series mostly up to about 61 µM; nearly all actives have a fitted effect of over 55% in size). The method in brief: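 5 hr compound treatment of NFkB-bla ME-180 cells (2,000/well, seeded overnight beforehand), followed by reporter substrate for 1.5 hr. CellTiter-Glo added afterward; luminescence after 30 min RT.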
A short description of assay [4]: qHTS assay to identify small molecule agonists of the endoplasmic reticulum stress response signaling pathway (AID 1159516; active = well fitted activation curve with a large enough effect in the signal ratio in the repeat runs, not every such curve was filed as active; the % refers to the signal ratio). The method in brief:
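Reporter HeLa cells (ESRE-beta-lactamase) underwent 5 hr compound incubation at 37 C and 5% CO2 in quantitative HTS format. Detection followed 2 hr of FRET substrate loading at room temperature.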

Assay [5] in a line: qHTS assay to identify small molecule agonists of the endoplasmic reticulum stress response signaling pathway - cell viability counter screen (AID 1159517; calls by dose curve;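 also: HeLa cells carrying an ER stress response element beta-lactamase reporter; series mostly up to about 61 µM; nearly all actives have a fitted effect of over 50% in size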). The gist of the method:
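ESRE-bla HeLa cells, 1,500 per well, seeded overnight then treated with compounds for 5 hr at 37 C. After the beta-lactamase read, viability in the same wells is measured by CellTiter-Glo luminescence after 30 min at room temperature.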

Assay [6] is described as follows: qHTS assay to identify small molecule antagonists of the retinoid-related orphan receptor gamma (ROR-gamma) signaling pathway - cell viability counter screen (AID 1159520). Also: nearly all actives have a fitted effect of over 50% in size. The method in brief: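 Tet-on ROR gamma CHO cells were given compounds for 2 hr, then doxycycline hyclate at 1 uM final, and incubated 16 hr at 37 C. Viability was measured as ATP content by CellTiter-Glo luminescence.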

Assay [7] concerns the target Nuclear receptor ROR-gamma (Homo sapiens) (UniProt P51449). Nature of the assay: qHTS assay to identify small molecule antagonists of the retinoid-related orphan receptor gamma (ROR-gamma) signaling pathway (AID 1159521; also: nearly all actives have a fitted effect of over 50% in size; also: potency is read from the fitted curve at half-maximal effect). The method in brief: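 RORγ antagonism is scored from reduced reporter luminescence in Tet-on CHO cells. Induction used 1 uM final doxycycline hyclate for 16 h at 37 C, following a 2 h compound exposure.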

Assay [8] can be described thus: qHTS assay to identify small molecule agonists of the AP-1 signaling pathway - cell viability counter screen (AID 1159525; calls by dose curve; also: nearly all actives have a fitted effect of over 55% in size). The method in brief: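 AP-1-bla ME-180 cells in Opti-MEM with 0.5% dialyzed FBS, compound exposure 5 h at 37 C in 15-point titration. Viability read in the same wells as ATP content by CellTiter-Glo luminescence, normalised to tetra-n-octylammonium bromide and DMSO controls.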

The nature of assay [9]: qHTS assay to identify small molecule agonists of the AP-1 signaling pathway (AID 1159526; calls by dose curve; also: potency is read from the fitted curve at half-maximal effect).
Assay [10] concerns the target Retinoic acid receptor RXR-alpha (Homo sapiens) (UniProt P19793). As to the kind of experiment: qHTS assay to identify small molecule agonists of the RXR signaling pathway (AID 1159527; calls by dose curve; also: nearly all actives have a fitted effect of over 35% in size). The method in brief: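 qHTS of the Tox21 10K library in GeneBLAzer RXR-alpha HEK 293T cells carrying a beta-lactamase reporter […]; 16 hr treatment, 9-cis retinoic acid as agonist control, FRET read-out.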

Assay [11] is described as follows: qHTS assay to identify small molecule agonists of the RXR signaling pathway - cell viability counter screen (AID 1159529). Also: nearly all actives have a fitted effect of over 50% in size. Also: potency is read from the fitted curve at half-maximal effect. The gist of the method: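 Cell viability is measured by CellTiter-Glo luminescence, 30 min at room temperature, in wells already read for beta-lactamase. Engineered HEK 293T cells (RXR-alpha-UAS-bla) are dosed 16 hr at 37 C. Tetraoctyl ammonium bromide serves as positive control.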

Assay [12] can be described thus: qHTS assay to identify small molecule antagonists of the retinoid acid receptor (RAR) signaling pathway - cell viability counter screen (AID 1159551). Also: nearly all actives have a fitted effect of over 35% in size. The method in brief:
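Seed C3RL4 cells; next day add compound, then retinol to 1 uM final; incubate 6 h at 37 C; add CellTiter-Glo; read luminescence after 30 min at RT.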

Assay [13] can be described thus: qHTS assay to identify small molecule antagonists of the retinoic acid receptor (RAR) signaling pathway (AID 1159552; also: nearly all actives have a fitted effect of over 50% in size; also: potency is read from the fitted curve at half-maximal effect). The gist of the method: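 Quantitative HTS in C3RL4 RARE-luciferase reporter cells. Compounds were added with 1 uM (final) retinol; luminescence was read after 6 hr.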
Assay [14] can be described thus: qHTS assay to identify small molecule agonists of the retinoic acid receptor (RAR) signaling pathway (AID 1159553). The gist of the method: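 Activation of retinol signaling was monitored via a RARE luciferase reporter in C3RL4 cells. After 6 hr compound treatment at 37 C, detection reagent was added for 30 min at room temperature before luminescence reading.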

Assay [15] can be described thus: qHTS assay to identify small molecule antagonists of the estrogen related receptor (ERR) signaling pathway - cell viability counter screen (AID 1224818).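 Also: series mostly up to about 46 µM; viability measured after 17.5 h of compound exposure.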 The gist of the method: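 In the same ERR cell assay, compound-treated wells (17.5 h, 37 C) were multiplexed with a fluorogenic viability reagent, CellTiter-Fluor, read after 30 min to flag cytotoxic substances.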

The nature of assay [16]: qHTS assay to identify small molecule antagonists of the estrogen related receptor signaling pathway with the pleiotropic PPARgamma coactivator (PGC) cell viability counter screen (AID 1224822; also: series mostly up to about 46 µM). The gist of the method:
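Compounds in DMSO, with positive and negative controls, were applied to PGC/ERR cells (2,000/well) and left 17.5 h at 37 C before CellTiter-Fluor detection.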

A short description of assay [17]: qHTS assay to identify small molecule agonists of the NFkB signaling pathway (AID 1159509; active = well fitted curve in the direction sought with a large enough effect in the signal ratio in the repeat runs, not every such curve was filed as active; the % refers to the signal ratio; also: series mostly up to about 61 µM). The gist of the method:
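ME-180 NFkB-bla, 2,000 cells/well, overnight plating; cpd pinned in DMSO, 5 h 37 C; B/G FRET substrate 1.5 h RT; ex 405, em 460/530 nm.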

Assay [18] can be described thus: qHTS assay to identify small molecule agonists of the estrogen related receptor (ERR) signaling pathway (AID 1224820). The gist of the method:
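Cells: ERR line from NTP, 2,000/well. Pre-incubation 6 h, 37 C/5% CO2. Compound (DMSO) pin transfer, 18 h 37 C. One-Glo, 30 min RT, luminescence.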

The subject of assay [19] is estrogen-related receptor alpha (ERRalpha) with PGC-1alpha coactivator, human. Nature of the assay: qHTS assay to identify small molecule antagonists of the estrogen related receptor signaling pathway with the pleiotropic PPARgamma coactivator (PGC) (AID 1224821; calls by dose curve). The method in brief:
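Luminescent read-out (One-Glo, 30 min at room temperature) following 18 h treatment of PGC/ERR cells at 37 C with compounds delivered in DMSO. Cells had settled 6 h at 37 C/5% CO2 before dosing.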

Assay [20] is described as follows: qHTS assay to identify small molecule agonists of the estrogen related receptor signaling pathway with the pleiotropic PPARgamma coactivator (PGC) (AID 1224823). The method in brief: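 Steps: plate PGC/ERR cells at 2,000 cells/well; incubate 6 h, 37 C/5% CO2; pin-transfer compounds (DMSO); incubate 18 h, 37 C; add One-Glo; 30 min RT; read luminescence.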

Chain of Retinoic acid receptor RXR-alpha (Homo sapiens) (P19793 whole entry, looked up): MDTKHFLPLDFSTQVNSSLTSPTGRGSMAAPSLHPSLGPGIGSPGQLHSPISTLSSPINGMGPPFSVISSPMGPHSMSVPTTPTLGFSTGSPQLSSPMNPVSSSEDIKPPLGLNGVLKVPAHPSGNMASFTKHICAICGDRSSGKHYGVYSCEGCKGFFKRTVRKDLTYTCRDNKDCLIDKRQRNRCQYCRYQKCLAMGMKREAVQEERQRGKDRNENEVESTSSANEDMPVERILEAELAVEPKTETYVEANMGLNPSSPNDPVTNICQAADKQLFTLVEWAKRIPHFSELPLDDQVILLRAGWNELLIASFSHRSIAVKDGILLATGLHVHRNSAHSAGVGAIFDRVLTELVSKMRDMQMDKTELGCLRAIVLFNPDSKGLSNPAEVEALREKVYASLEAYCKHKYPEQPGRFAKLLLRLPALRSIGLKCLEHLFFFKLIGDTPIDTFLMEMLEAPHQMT

As for `O=S1(=O)OC(c2ccc(O)cc2)(c2ccc(O)cc2)c2ccccc21`, the Potency entry in assay [1], in [2], in assay [3], in assay [4], in assay [5] and in [6] was “inactive” in each case. Moreover, the Potency result in [7], in [8], in assay [9], in [10], in assay [11] and in [12] was “inactive” in each case. Also, the Potency result in [13] and in assay [14] was “inactive” each time.
On to `CN(C)CCOC(c1ccccc1)c1ccccc1`, for which the Potency entry in [1], in [2], in assay [3], in assay [4], in assay [5] and in assay [6] was “inactive” each time. For the same compound, the Potency result in assay [7], in [8], in assay [10], in assay [11], in assay [12] and in assay [14] was “inactive” throughout. Moreover, the Potency entry in assay [16] was “inactive”. The Potency in [9] was 49.3 µM (active). In addition, in [15], the outcome was inactive.
`COc1ccc2cc(S(=O)(=O)N[C@H](CC(=O)N[C@H](Cc3ccc(CN4[C@H](C)CCC[C@@H]4C)cc3)C(=O)N(C)C(C)C)c3ccc4c(c3)OCO4)ccc2c1`: the Potency in assay [1] is 52 µM (active); in [2] it was 20.7 µM (active); in assay [7], 13 µM (active); in [11], 2.32 µM (active); in [13], 51.6 µM (active). Further, the compound was called inactive in [17]. The Potency entry in assay [14] was “inactive”.
As to `C1=CC2C3C=CC(C3)C2C1` (stereo not given), the Potency result in assay [1], in assay [6], in [7], in [8], in [11] and in assay [12] was “inactive” in each case. Moreover, the Potency result in assay [14] and in assay [16] was “inactive” throughout. The compound was called inactive in [17], in assay [15], in [18], in [19] and in assay [20].
As to `Nc1ccc([N+](=O)[O-])cc1O`, the result in assay [17] was inactive. In addition, the Potency entry in [6], in [7], in assay [8], in assay [9], in assay [10] and in assay [14] was “inactive” in each case. The Potency entry in assay [16] was “inactive”.
Turning to `CCCCNC(=O)NS(=O)(=O)c1ccc(C)cc1`, the Potency entry in [1], in assay [2], in assay [3], in [4], in assay [5] and in [6] was “inactive” throughout. Moreover, the Potency result in [7], in [8], in [9], in assay [10], in assay [11] and in assay [12] was “inactive” each time. For the same compound, the Potency entry in [16] is “inactive”. For the same compound, the result in [15], in assay [18], in [19] and in assay [20] was inactive.
On to `CN(C)CCOC(C)(c1ccccc1)c1ccccn1` (stereo not given), for which the Potency entry in assay [1], in [2], in [3], in assay [4], in assay [5] and in [6] was “inactive” each time. The Potency entry in assay [7], in [8], in assay [9], in [10], in assay [11] and in assay [12] was “inactive” each time. Besides, the Potency result in assay [13], in assay [14] and in [16] was “inactive” each time. For the same compound, the compound was called inactive in assay [15], in [18], in assay [19] and in assay [20].
With `CN[C@H]1CC[C@@H](c2ccc(Cl)c(Cl)c2)c2ccccc21`, the Potency is 13.3 µM (active) in [1], 23.9 µM (active) in assay [2] and 26.6 µM (active) in assay [13]. Moreover, the compound was called inactive in [17], in [15], in assay [18] and in [19]. The Potency entry in [6], in assay [7], in [8], in [12] and in [16] was “inactive” in each case.
